Several values for one entry are separate records, joined by “and”; a condition that tells them apart may be missing. Identical values can stand only once. Inconclusive results are not listed. Some structures have more than one record in an assay (separate samples or runs), and their calls can disagree. Activity calls are given as the source filed them. How the source made its calls, unless noted: active means hit-call score of the fitted dose curve at least 0.9, where 1 is the maximum; inactive means score below 0.9.
Assay: CCTE_Shafer_MEA_dev_bursting_electrodes_number: CCTE's Neural Network Formation Assay for Number of Bursting Electrodes, Shafer Lab (AID 2284043; active means hit-call score of the fitted dose curve at least 0.9, where 1 is the maximum;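 on AC50: potency is for loss of bursting electrodes relative to DMSO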)
How it was run: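 Primary rat cortical neurons plated on 16-electrode MEA wells, exposed from day 0 with compound renewed at DIV 5 and 9. Electrodes bursting ≥1 burst per 2 min counted on days 5, 7, 9 and 12; trapezoidal AUC across days, fitted for loss versus DMSO.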

Compound | AC50 | outcome
BrC1CC(Br)CC(Br)CC(Br)CC(Br)CC(Br)C1 (stereo not drawn) | 5.42 µM (active) | 
CC(CNC(=S)[S-])NC(=S)[S-].[Zn+2] (stereo not drawn) | 15 µM (active) | 
CC(=O)N[C@@H](CC(=O)O)C(=O)O |  | inactive
CC(C)c1nn(C(=O)NC(C)(C)C)c(=O)n1N |  | inactive
Cc1[nH]n(C)c(=O)c1C(=O)c1ccc(C(F)(F)F)cc1S(C)(=O)=O |  | inactive
Brc1cc(Br)c(Oc2cc(Br)c(Br)cc2Br)cc1Br |  | inactive
[O]=[V]([OH])([OH])[OH] | 9.39 µM (active) | 
CCCCCC(C)(CC)C(=O)NC (stereo not drawn) | 50 µM (active) | 
C[C@@H]1CCO[C@H]2Cn3cc(C(=O)NCc4ccc(F)cc4F)c(=O)c(O)c3C(=O)N12 | 1.65 µM (active) | 
CCCCCC=C(C)C(CC)CCO (stereo not drawn) |  | inactive
CCc1ccccc1 |  | inactive
C[C@@H]1CC[C@@H](C(C)(C)O)[C@H](O)C1 |  | inactive
CC(C)O | 11.8 µM (active) | 

Assay: CCTE_Shafer_MEA_dev_per_burst_interspike_interval: CCTE's Neural Network Formation Assay for Burst Interspike Interval, Shafer Lab (AID 2284044);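 further: mean spike spacing inside bursts as AUC over recordings on days 5 7 9 12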;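 on AC50: potency for a decrease of within-burst interspike interval below DMSO level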
How it was run: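 Developmental network-formation MEA in primary rat cortical cultures with exposure spanning days 0–12. Within-burst ISI is averaged per well and integrated across recording days by area under the curve, with DMSO as negative control baseline.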

Compound | AC50 | outcome
BrC1CC(Br)CC(Br)CC(Br)CC(Br)CC(Br)C1 (stereo not drawn) | 8.48 µM (active) | 
CC(CNC(=S)[S-])NC(=S)[S-].[Zn+2] (stereo not drawn) | 26.2 µM (active) | 
CC(=O)N[C@@H](CC(=O)O)C(=O)O |  | inactive
CC(C)c1nn(C(=O)NC(C)(C)C)c(=O)n1N |  | inactive
Cc1[nH]n(C)c(=O)c1C(=O)c1ccc(C(F)(F)F)cc1S(C)(=O)=O |  | inactive
Brc1cc(Br)c(Oc2cc(Br)c(Br)cc2Br)cc1Br |  | inactive
F |  | inactive
[O]=[V]([OH])([OH])[OH] |  | inactive
CCCCCC(C)(CC)C(=O)NC (stereo not drawn) |  | inactive
C[C@@H]1CCO[C@H]2Cn3cc(C(=O)NCc4ccc(F)cc4F)c(=O)c(O)c3C(=O)N12 | 1.8 µM (active) | 
CCCCCC=C(C)C(CC)CCO (stereo not drawn) |  | inactive
CCc1ccccc1 |  | inactive
C[C@@H]1CC[C@@H](C(C)(C)O)[C@H](O)C1 |  | inactive
CC(C)O | 10.2 µM (active) | 

Assay: CCTE_Shafer_MEA_dev_burst_duration_mean: CCTE's Neural Network Formation Assay for Mean Burst Duration, Shafer Lab (AID 2284045);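 on AC50: curve fitted for loss meaning shorter burst duration than DMSO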
How it was run: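 Primary rat cortical neurons on 48-well 16-electrode MEA plates, exposed from day 0 with renewal at DIV 5 and 9; spontaneous activity recorded on days 5, 7, 9, 12. Well-mean burst duration across bursting electrodes, collapsed as trapezoidal AUC; DMSO baseline.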

Compound | outcome | AC50
BrC1CC(Br)CC(Br)CC(Br)CC(Br)CC(Br)C1 (stereo not drawn) | inactive | 
CC(CNC(=S)[S-])NC(=S)[S-].[Zn+2] (stereo not drawn) |  | 9.67 µM (active)
CC(=O)N[C@@H](CC(=O)O)C(=O)O | inactive | 
CC(C)c1nn(C(=O)NC(C)(C)C)c(=O)n1N | inactive | 
Cc1[nH]n(C)c(=O)c1C(=O)c1ccc(C(F)(F)F)cc1S(C)(=O)=O | inactive | 
Brc1cc(Br)c(Oc2cc(Br)c(Br)cc2Br)cc1Br | inactive | 
F | inactive | 
[O]=[V]([OH])([OH])[OH] | inactive | 
CCCCCC(C)(CC)C(=O)NC (stereo not drawn) | inactive | 
C[C@@H]1CCO[C@H]2Cn3cc(C(=O)NCc4ccc(F)cc4F)c(=O)c(O)c3C(=O)N12 | inactive | 
CN(C)CCCn1cc(C2=C(c3c[nH]c4ccccc34)C(=O)NC2=O)c2ccccc21 | inactive | 
CCCCCC=C(C)C(CC)CCO (stereo not drawn) | inactive | 
CCc1ccccc1 | inactive | 
C[C@@H]1CC[C@@H](C(C)(C)O)[C@H](O)C1 | inactive | 
CC(C)O | inactive | 

Assay: CCTE_Shafer_MEA_dev_inter_network_spike_interval_mean: CCTE's Neural Network Formation Assay for Mean Inter-network Spike Interval, Shafer Lab (AID 2284047)
How it was run: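 Rat cortical cultures, 1.5 x 10^5 cells/well on 48-well MEA plates; continuous exposure days 0–12, medium and compound refreshed DIV 5, 9. Mean time between consecutive network-spike peaks; AUC across DIV 5/7/9/12; DMSO baseline, negative fitting direction.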

Compound | outcome
BrC1CC(Br)CC(Br)CC(Br)CC(Br)CC(Br)C1 (stereo not drawn) | inactive
CC(CNC(=S)[S-])NC(=S)[S-].[Zn+2] (stereo not drawn) | inactive
CC(=O)N[C@@H](CC(=O)O)C(=O)O | inactive
CC(C)c1nn(C(=O)NC(C)(C)C)c(=O)n1N | inactive
Cc1[nH]n(C)c(=O)c1C(=O)c1ccc(C(F)(F)F)cc1S(C)(=O)=O | inactive
Brc1cc(Br)c(Oc2cc(Br)c(Br)cc2Br)cc1Br | inactive
F | inactive
[O]=[V]([OH])([OH])[OH] | inactive
CCCCCC(C)(CC)C(=O)NC (stereo not drawn) | inactive
C[C@@H]1CCO[C@H]2Cn3cc(C(=O)NCc4ccc(F)cc4F)c(=O)c(O)c3C(=O)N12 | inactive
CN(C)CCCn1cc(C2=C(c3c[nH]c4ccccc34)C(=O)NC2=O)c2ccccc21 | inactive
CCCCCC=C(C)C(CC)CCO (stereo not drawn) | inactive
CCc1ccccc1 | inactive
C[C@@H]1CC[C@@H](C(C)(C)O)[C@H](O)C1 | inactive
CC(C)O | inactive

Assay: CCTE_Shafer_MEA_dev_network_spike_number: CCTE's Neural Network Formation Assay for Number of Network Spikes, Shafer Lab (AID 2284048);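 on AC50: fit as a loss of signal meaning fewer network spikes than DMSO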
How it was run: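 Primary rat cortical neurons on PEI/laminin 48-well MEA plates, dosed from plating day 0 for 12 days, renewed at DIV 5 and 9. Network spike counts recorded DIV 5, 7, 9, 12, collapsed as trapezoidal AUC; DMSO baseline.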

Compound | AC50 | outcome
BrC1CC(Br)CC(Br)CC(Br)CC(Br)CC(Br)C1 (stereo not drawn) | 8.72 µM (active) | 
CC(CNC(=S)[S-])NC(=S)[S-].[Zn+2] (stereo not drawn) | 8.44 µM (active) | 
CC(=O)N[C@@H](CC(=O)O)C(=O)O |  | inactive
CC(C)c1nn(C(=O)NC(C)(C)C)c(=O)n1N |  | inactive
Cc1[nH]n(C)c(=O)c1C(=O)c1ccc(C(F)(F)F)cc1S(C)(=O)=O |  | inactive
Brc1cc(Br)c(Oc2cc(Br)c(Br)cc2Br)cc1Br |  | inactive
F |  | inactive
[O]=[V]([OH])([OH])[OH] |  | inactive
CCCCCC(C)(CC)C(=O)NC (stereo not drawn) |  | inactive
C[C@@H]1CCO[C@H]2Cn3cc(C(=O)NCc4ccc(F)cc4F)c(=O)c(O)c3C(=O)N12 | 1.54 µM (active) | 
CN(C)CCCn1cc(C2=C(c3c[nH]c4ccccc34)C(=O)NC2=O)c2ccccc21 | 264 nM (active) and 467 nM (active) and 1.58 µM (active) | inactive
CCCCCC=C(C)C(CC)CCO (stereo not drawn) |  | inactive
CCc1ccccc1 |  | inactive
C[C@@H]1CC[C@@H](C(C)(C)O)[C@H](O)C1 |  | inactive
CC(C)O |  | inactive

— PubChem BioAssay (EPA / NIEHS)
